Out of some 370,000 compounds screened, about 4,800 (1.3%) were called active. What follows is part of a selection rich in actives, with near analogues and random picks from the rest. Values without a mark were called inactive.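 Rule for the calls: active = inhibition above about 21% made by adding two undisclosed values (limit read from the data); inactive = the rest.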
Molecular target: Protein arginine N-methyltransferase 1 (Homo sapiens) (UniProt Q99873)
Test: human PRMT1 activity-probe blockers – biochemical, fluorescence polarization, primary screen (AID 652257)
Details: recombinant PRMT1, activity-based probe fluorescence polarization; at 2.79 µM; active compounds read high

Sequence of Protein arginine N-methyltransferase 1 (Homo sapiens) (Q99873 whole entry, looked up): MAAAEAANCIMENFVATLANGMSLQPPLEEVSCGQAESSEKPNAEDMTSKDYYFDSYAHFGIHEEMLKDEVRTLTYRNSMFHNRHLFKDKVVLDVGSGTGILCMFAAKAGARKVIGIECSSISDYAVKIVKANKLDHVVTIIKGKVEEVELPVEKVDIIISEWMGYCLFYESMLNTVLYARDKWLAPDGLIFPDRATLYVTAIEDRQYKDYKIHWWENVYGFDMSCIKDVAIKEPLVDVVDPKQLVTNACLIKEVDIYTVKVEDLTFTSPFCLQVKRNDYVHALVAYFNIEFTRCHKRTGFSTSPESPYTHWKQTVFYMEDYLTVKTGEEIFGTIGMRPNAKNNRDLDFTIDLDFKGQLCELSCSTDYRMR

| SMILES | inhibition |
| --- | --- |
| O=C(O)CCN1C(=O)CC2(CCCCC2)C1=O | 0.48% |
| O=C(NC1CCCC1)C1CSCCS(=O)(=O)N1Cc1ccccc1 (stereo unspecified) | -0.44% |
| COC(=O)c1cccc(Cn2ccc3ccc(-c4ccc5ccn(C(=O)C6CCCCC6)c5c4)cc32)c1 | 3.39% |
| Nc1nc(CC(=O)CSc2ccc(Cl)cc2)nc(Nc2ccc(F)cc2)n1 | -4.39% |
| Cc1ccc(-c2nn(-c3cccc(F)c3)cc2CNCCc2ccncc2)o1 | -2.78% |
| O=C(NCCCc1ccccc1)[C@H](Cc1ccccc1)NC1(C(=O)NCCc2c[nH]c3ccccc23)CCC1 | 4.62% |
| O=C(CN1CCN(c2ccccc2O)CC1)NC(=O)NCc1ccccc1 | -0.8% |
| O=C(Nc1ccc(F)c([N+](=O)[O-])c1)C1CCCO1 (stereo unspecified) | -0.52% |
| COc1ccc(S(=O)(=O)N2CCCCC2)cc1NC(=O)COc1ccccc1 | 2% |
| COc1ccccc1NC(=O)CCN1CCN(c2ccc(Cl)cc2)CC1 | 1.94% |
| O=C(CSc1nc2nccnc2c(=O)n1Cc1cccs1)Nc1ccccc1F | 5% |
| CN[C@H]1C[C@H]2c3[nH]c4c(-c5ccccc5)cccc4c3CCN2C(=O)[C@H]1[C@H](C)O | 6.14% |
| CCC(c1nnnn1Cc1ccco1)N(CCc1ccccc1)Cc1cc2ccc(OC)cc2[nH]c1=O (stereo unspecified) | 44.2% (active) |
| CCN(C(=O)Nc1cccc2ccccc12)c1ccccc1 | 9.59% |
| O=C(CN(c1cc(C(F)(F)F)ccc1Cl)S(=O)(=O)c1ccccc1)NCc1cccnc1 | 0.93% |
| O=C(COC(=O)COc1cc(Cl)c(Cl)cc1Cl)NC1CC1 | 0.44% |
| NC(=S)NN=Cc1ccc(OC(=O)COc2cc(Cl)c(Cl)cc2Cl)cn1 | 47.2% (active) |
| Cc1cc(Br)cn2c(Cc3cccc(F)c3)c(-c3cccc(Br)c3)nc12 | -2.69% |
| N#Cc1ccccc1S(=O)(=O)N1CCN(C(=O)c2cc(-c3ccccc3)nn2-c2ccccc2)CC1 | -1.25% |

| SMILES | inhibition |
| --- | --- |
| OCCn1c(-c2ccccc2)csc1=Nc1ccccc1 | 63.9% (active) |
| Cc1cccc(NC(=O)c2cc3c(C)nn(-c4ccccc4)c3s2)c1 | -4.86% |
| CCOc1ccc(-n2c(SCC(=O)Nc3cc(C)c(NC(=O)c4ccccc4)cc3OC)nnc2-c2cccs2)cc1 | 2.3% |
| CC1CN(Cc2ccco2)C(=S)N(c2ccccc2)C1=O (stereo unspecified) | 6.21% |
| CC(=O)C1(C(=O)Nc2nccs2)CC(c2ccccc2C(F)(F)F)=NO1 (stereo unspecified) | 5.04% |
| COc1ccc(CCNC2=CC(=O)CC(C)(C)C2)cc1 | -4.15% |
| Nc1ccc2[nH]c(=S)sc2c1 | 28.3% (active) |
| COc1ccccc1-n1ccnc(SCC(=O)NC2CCCCC2)c1=O | 1.07% |
| O=C(Nc1ccccc1)c1nnsc1S(=O)(=O)c1ccc(Cl)cc1 | 89.9% (active) |
| CC12CCC(C(=O)N(CCC#N)CCC#N)(CC1=O)C2(C)C (stereo unspecified) | -1.4% |
| Cc1ccc(N2C(=O)CC(Sc3ncn[nH]3)C2=O)cc1 (stereo unspecified) | 85.1% (active) |
| O=C(O)C1CCN(S(=O)(=O)N2CCOCC2)CC1 | 0.67% |
| COC(=O)c1ccc(CNC(=O)Cn2cc(C)c(=O)[nH]c2=O)cc1 | 3.88% |
| Cc1cc2nc3c(=O)[nH]c(=O)nc-3n(C[C@H](O)[C@H](O)[C@H](O)CO)c2cc1C | 85.4% (active) |
| CCOC(=O)C1(Cc2ccc(Cl)cc2)CCN(C(=O)C2=NNC(=O)CC2)CC1 | 3.16% |
| CCCCCN1CCCCC(NC(=O)C(C)CCC)C1=O (stereo unspecified) | 3.28% |
| CC(C)NC(=O)C(c1ccc(F)cc1)N(C(=O)CCC(=O)Nc1ccccn1)c1ccccc1F (stereo unspecified) | -0.59% |
| COc1ccc([C@H]2OC(=O)C[C@H]2C(=O)N2CCN(c3ccccc3F)CC2)cc1OC | -4.27% |
| COc1ccc(/C=C2\CC3(OC(C)=O)CCCN2C3)cc1 (stereo unspecified) | 1.73% |

| SMILES | inhibition |
| --- | --- |
| CN1c2ccc(C=O)c3c(C=O)ccc(c23)N(C)C1(C)C | 68.8% (active) |
| O=C(c1ccccc1)c1ccc(-c2ccccc2C(=O)NC2CCCCN(Cc3ccc(Cl)cc3)C2=O)cc1 (stereo unspecified) | -3.72% |
| O=S(=O)(c1ccc2c(c1)OCCO2)N1CCc2ccccc21 | -3.53% |
| CCN(C(=O)c1ccc(Br)cc1)c1ccccc1 | -3.92% |
| COC(=O)c1cccnc1NC(=S)NC(C)C | -1.9% |
| N/C(=N\OC(=O)CCc1ccccc1)c1cccnc1 | 0.81% |
| Cc1ccc(CSc2nnc(SCC(=O)NN=Cc3cc(Br)ccc3F)s2)cc1 | 3.3% |
| CC1(C)NC(=O)N(CC(=O)Nc2ccc(-c3ccccc3)cc2)C1=O | -1.42% |
| COC(=O)c1cc(C(=O)OC)cc(N2C(=O)CC(N3CCN(c4ccccc4)CC3)C2=O)c1 (stereo unspecified) | 3.3% |
| Cc1sc(NC(=O)c2ccc3ncsc3c2)c(C(N)=O)c1C | 33.8% (active) |
| Cc1cc(=O)[nH]c(SCC(=O)Nc2ccc(Cl)cc2C)n1 | -2.19% |
| COc1ccc(N=C2C=CC(=O)O2)cc1 | 48.5% (active) |
| CC1Sc2ccc(C(=O)NCc3ccccc3Cl)cc2NC1=O (stereo unspecified) | 1.76% |
| CS(=O)(=O)N(CC(=O)N1CCN(Cc2ccccc2)CC1)c1ccc2c(c1)OCCO2 | -1.51% |
| COc1ccccc1-c1c(C#N)c(N)nc2c1CCC2 | -2.76% |
| CSc1cc(C)[nH]c(=O)n1 | 2.31% |
| O=C(O)C(CCc1ccccn1)c1ccccc1 (stereo unspecified) | 0.25% |
| Cc1ccc2c(cnn2C(=O)CCC(=O)NC2CCCC2)c1 | 3.39% |
